In PubChem BioAssay:

Experiment: blood-stage malaria parasite viability loss – strain 3D7, DAPI fluorescence, 100 nL, primary screen (AID 1184);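 further: parasites grown inside human red blood cells in medium with human serum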
Conditions: P. falciparum 3D7 growth, 3 d, higher = more signal

Compound	z-score
CC(C)OC(=O)C=C1C[C@@H](c2ccc(C#N)cc2)O[C@@H](c2ccc(C#N)cc2)O1	-0.868
COC(=O)C1(C)C=C2C(=C(c3ccccc3)C(=O)C2C)CN1 (stereo unspecified)	-0.0619
C=C(COC)/C(=C/C[C@H](OC(=O)c1ccncc1)c1ccc(CO)o1)c1cc(C(=O)OC)ccc1OC	0.215
CC(C)=C1C(=O)C(c2ccccc2)=C2CN3C(=O)N(CCc4ccccc4)C(=O)[C@]3(Cc3ccc(F)cc3)[C@H]21	-0.418
O=C1NC(=O)C2C1C=CC(C(O)Cc1ccccc1)N2Nc1ccccn1 (stereo unspecified)	0.396
CC(C)(C)N1CC=CC23O[C@@H]4C=CCCOC(=O)C4[C@H]2C(=O)N(CCCCCO)[C@@H]3C1=O (stereo partly specified)	0.519
CN(C)c1ccc(C(O)C2C=CC3C(=O)N(c4ccccc4)C(=O)C3N2Nc2ccccc2F)cc1 (stereo unspecified)	-0.0341
CC(C)(C)OC(=O)CC[C@]1(C(=O)NCc2ccccc2)N=C(c2ccc(OCCCO)cc2)O[C@H]1c1ccccc1	-1.58
COC(=O)[C@]1(CO)N=C(c2ccc(OCCCO)cc2)O[C@@H]1c1ccccc1N=[N+]=[N-]	-0.313
COC(=O)[C@@]1(Cc2ccc(F)cc2)[C@H]2c3cc(C(=O)N(C)C)n(Cc4ccc(OC)c(OC)c4)c3C[C@H]2CN1C(=O)c1ccccc1	-1.03
CCOc1ccc(N2C(=O)/C(=C/C=C/c3ccccc3OC)S(=O)(=O)C2c2cccc([N+](=O)[O-])c2)cc1 (stereo unspecified)	0.418
CN(C)CCCNC(=O)[C@@H]1c2ccccc2C(=O)N(Cc2cc(F)cc(C(F)(F)F)c2)[C@H]1c1ccc(CO)cc1	-0.1
CC(C)(C)OC(=O)CC[C@]1(C(N)=O)COC(c2ccc(OCCCO)cc2)=N1	0.0099
CCCCCN1CC=CC23O[C@@H]4C=CCOC(=O)[C@@H]4[C@H]2C(=O)N(C(CO)C(C)C)[C@@H]3C1=O (stereo partly specified)	-0.303
C=C(/C(=C/C[C@@H](OC(=O)c1ccncc1)c1ccc(OCCO)cc1)c1cnc2ccccc2c1)C(C)C	-2.84
O=C1O[C@@H](c2ccccc2)[C@@H](c2ccccc2)N2[C@@H](c3ccc(OCCO)cc3)[C@]3(C(=O)Nc4ccc(C#CCCO)cc43)[C@@H](C(=O)N3CCCCCCC3)[C@H]12	-2.22

Compound	z-score
Cc1ccc(C2CC=C(C(=O)O)CN2S(=O)(=O)c2ccc(C)cc2)cc1 (stereo unspecified)	-1.2
Cc1ccc(S[C@]2(C(=O)O)CC(=O)N(Cc3ccccc3)[C@@H]2c2ccc(CO)cc2I)cc1	-0.58
CCOC(=O)C[C@H]1[C@H](OC(=O)c2ccc(C(=O)c3ccccc3)cc2)[C@@H](NC(=O)c2ccc(-c3ccccc3)cc2)c2cc(OCCCO)ccc2N1C(=O)c1ccc2ccccc2n1	-1.04
C=CCN1C(=O)[C@]2(O[C@H](CCn3cc(CCO)nn3)[C@@H]([Si](C)(C)c3ccc(OC)cc3)[C@@H]2C)c2cc(N3CCOC3=O)ccc21	-2.7
CN(C)C(=O)[C@@]1(Cc2ccccc2)N=C(c2ccc(OCCCO)cc2)O[C@H]1c1ccccc1CN=[N+]=[N-]	-2.11
COc1ccc([Si](C)(C)[C@H]2[C@H](CC(=O)N3CCC[C@H]3CO)O[C@@]3(C(=O)N(Cc4cccc(N5C(=O)COc6ccccc65)c4)c4ccccc43)[C@@H]2C)cc1	-1.56
COCCCNC(=O)[C@@]1(CCS(=O)(=O)c2ccccc2)N=C(c2ccc(OCCCO)cc2)O[C@H]1c1ccccc1	-1.62
COCCCNC(=O)[C@]1(Cc2ccccc2)N=C(c2ccc(OCCCO)cc2)O[C@@H]1c1ccccc1	-2.17
COc1ccccc1CN1C(=O)c2ccccc2[C@@]2(Cc3ccccc3N(C(C)C)C2=O)[C@@H]1c1ccc(CO)cc1	0.559
CC(C)N1CC=CC23O[C@@H]4C=CCCOC(=O)C4[C@H]2C(=O)N(CCCCCCO)[C@@H]3C1=O (stereo partly specified)	0.0012
CCCNC(=O)[C@@H]1c2ccccc2C(=O)N(c2ccc(C)cn2)[C@H]1c1ccc(CO)cc1	0.167
CCCNC(=O)[C@@H]1c2ccccc2C(=O)N(Cc2ccccc2Cl)[C@H]1c1ccc(CO)cc1	-0.994
O=C1C[C@]2(c3ccc([N+](=O)[O-])cc3)C(=O)N(CCN3CCOCC3)c3cc(CO)ccc3[C@H]2N1CC12CC3CC(CC(C3)C1)C2	-0.226
CN1C(=O)C2C=CC(C(O)c3ccc(Br)cc3)N(N(c3ccccc3)c3ccccc3)C2C1=O (stereo unspecified)	-0.233
CC1CC/C=C\[C@H]2OC34C=CCN(C(C)C)C(=O)[C@H]3N(CCCO)C(=O)[C@@H]4C2C(=O)O1 (stereo partly specified)	-0.0943
